Experimental data from PubChem BioAssay (NCI).
Compounds without any hit were thinned out: in the full panel of roughly 83,000, 20% have a hit.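 Percent growth is the endpoint: 0 to 100 indicates growth inhibition (40 means 60% inhibition), 0 means no net growth, and negative values indicate cell death.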 Unmarked numbers belong to inactive results. The source made the active and inactive calls. How the source made its calls: active means growth percent below 10; inactive means the rest.

What was measured:
Test in all cases: NCI-60 one-dose screen, 48 h (100 = growth as untreated, 0 = no growth, -100 = all killed)
SR leukemia = conditions: 10 µM unless noted
RPMI-8226 leukemia = conditions: 10 µM unless noted
OVCAR-8 ovarian = conditions: 10 µM unless noted
OVCAR-5 ovarian = conditions: 10 µM unless noted
OVCAR-4 ovarian = conditions: 10 µM unless noted
SK-OV-3 ovarian = conditions: 10 µM unless noted
IGROV1 ovarian = conditions: 10 µM unless noted
OVCAR-3 ovarian = conditions: 10 µM unless noted
HS 578T breast = conditions: 10 µM
NCI/ADR-RES ovarian = conditions: 10 µM unless noted
BT-549 breast = conditions: 10 µM unless noted
MDA-MB-435 melanoma = conditions: 10 µM unless noted
SW-620 colon = conditions: 10 µM unless noted
MCF7 breast = conditions: 10 µM unless noted
HCT-116 colon = conditions: 10 µM unless noted
HCC-2998 colon = conditions: 10 µM unless noted
KM12 colon = conditions: 10 µM unless noted
T-47D breast = conditions: 10 µM unless noted

Row | SMILES | growth (SR leukemia) | growth (RPMI-8226 leukemia) | growth (OVCAR-8 ovarian) | growth (OVCAR-5 ovarian) | growth (OVCAR-4 ovarian) | growth (SK-OV-3 ovarian) | growth (IGROV1 ovarian) | growth (OVCAR-3 ovarian) | growth (HS 578T breast) | growth (NCI/ADR-RES ovarian) | growth (BT-549 breast) | growth (MDA-MB-435 melanoma) | growth (SW-620 colon) | growth (MCF7 breast) | growth (HCT-116 colon) | growth (HCC-2998 colon) | growth (KM12 colon) | growth (T-47D breast)
1 | CCCCCCCCCCCCCCCCOc1ccc(S(=O)(=O)N(C)C)cc1[N+](=O)[O-] | 81.6% | 107% | 102% | 101% | 101% | 79.2% | 98.5% | 117% | 80.4% | 115% | 97.4% | 107% | 113% | 95.8% | 98.2% | 122% | 112% | 
2 | COc1ccc([C@@H]2[C@@H](Cl)C(=O)N2c2cc(OC)c(OC)c(OC)c2)cc1C | 9.63% (active) | 8.48% (active) | 14.8% | 59.7% | 39.1% | 30.4% | 31.6% | -5.67% (active) | 47.9% | 16% | 6.51% (active) |  | 26.7% | 20.5% | 3.33% (active) | 19.5% | 12.8% | 77.7%
3 | Cc1ccc(-c2cnc3sc4ccc(Cl)cc4n23)cc1 | 111% | 98.6% | 103% | 106% | 86.9% | 75.7% | 81% | 101% | 110% | 94.6% | 100% | 105% | 89.7% | 81.5% | 89% | 105% | 96.5% | 
4 | C#CC[C@@H]1C[C@]2(C)[C@H]3CC=C4[C@H]5[C@@H](C)[C@H](C)CC[C@]5(C(=O)NCCCCCCCCN)CC[C@@]4(C)[C@]3(C)CC[C@H]2C(C)(C)[C@H]1OC(C)=O | 3.43% (active) | -45.8% (active) | -33.6% (active) | 108% | -0.477% (active) | 116% | 50.9% | -91.5% (active) | 101% | 65.9% | 93.7% | -62.4% (active) | -61.9% (active) | -80.4% (active) | -99.4% (active) | 58.4% |  | 
5 | COc1ccc(C2=CC(c3ccc(OC)cc3Br)N3C=CSC3=N2)cc1 (stereo unspecified) | -22.1% (active) | -9.05% (active) | 73.7% | 84.6% | 79.7% | 98.2% | 37.8% | 37.5% | 87.7% | 86.5% | 30.7% |  | 27.3% | 10.5% | -100% (active) | 59.7% | 24.1% | 54.6%
6 | COc1ccc(/C(=C\c2cc(OC)c(OC)c(OC)c2)C(=O)N2CCNCC2)cc1 | 94.6% | 95.1% | 105% | 102% | 110% | 108% | 102% | 108% | 102% | 98.3% | 104% |  |  | 95.5% | 94.5% | 104% | 94.2% | 82.8%
7 | O=C(O)/C=C(\c1nc2ccc([N+](=O)[O-])cc2[nH]1)c1cc(Cl)ccc1O | 29.6% | -15.7% (active) | 24.5% | 87.1% | 8.51% (active) | 29.9% | 25.7% | -16% (active) | 45.9% | 17.7% | 8.6% (active) |  | 28.6% | 13.4% | 8.05% (active) | 27.8% | 21.3% | 5.42% (active)
8 | C#CCNC(=S)N/N=C(\C)c1ccccn1 | 3.06% (active) | 12.9% | 12.4% | 35.1% | 29.1% | 30.8% | 5.45% (active) | 16.6% | 70.2% | 8.45% (active) | -2.53% (active) |  | 34.3% | 4.54% (active) | 1.22% (active) | 35.1% | 23.5% | 24.1%
9 | C#CC[C@@H]1C[C@]2(C)[C@H]3CC=C4[C@H]5[C@@H](C)[C@H](C)CC[C@]5(C(=O)NCCCCN)CC[C@@]4(C)[C@]3(C)CC[C@H]2C(C)(C)[C@H]1OC(C)=O | -19.2% (active) | 5.75% (active) | 63.7% | 108% | 68.3% | 109% | 74.8% | 55.6% | 102% | 86.1% | 93.8% | 40% | 20.1% | 12.2% | -56.4% (active) | 30% | 38.3% | 
